Assay results as given in PubChem BioAssay AID1159580 (chemical genetic matrix, 2015).
About 2,000 (36%) of roughly 5,500 compounds were called active. Another 18% or so got no clear call; they are omitted. This is one part of the list. Values without a mark were called inactive. Cut-off read from the data, not from the text of the source: active = normalized growth mostly below about 0.91 (no sharp cut-off); inconclusive = no clear call, values can overlap the other calls; inactive = mostly above about 0.92.

Assay: chemical genetic growth profiling, strain panel (AID 1159580);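 note: tested at 20 µM; growth read once vehicle control cultures reached saturation at 30 °C; 1 = growth at the plate median or of vehicle wells; lower values mean less growth of the strain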
Conditions: growth OD
[1] = S. cerevisiae deletion strains, locus YAR019C, strain CDC15, stronger effect = lower value
[2] = S. cerevisiae deletion strains, locus YBL105C, strain PKC1, stronger effect = lower value
[3] = S. cerevisiae deletion strains, locus YBR135W, strain CKS1, stronger effect = lower value
[4] = S. cerevisiae deletion strains, locus YBR136W, strain MEC1, stronger effect = lower value
[5] = S. cerevisiae deletion strains, locus YBR160W, strain CDC28, stronger effect = lower value
[6] = S. cerevisiae deletion strains, locus YDL017W, strain CDC7, stronger effect = lower value
[7] = S. cerevisiae deletion strains, locus YDL028C, strain MPS1, stronger effect = lower value
[8] = S. cerevisiae deletion strains, locus YDL101C, strain DUN1, stronger effect = lower value
[9] = S. cerevisiae deletion strains, locus YDL108W, strain KIN28, stronger effect = lower value
[10] = S. cerevisiae deletion strains, locus YDL132W, strain cdc53, stronger effect = lower value
[11] = S. cerevisiae deletion strains, locus YDL214C, strain PRR2, stronger effect = lower value
[12] = S. cerevisiae deletion strains, locus YDR052C, strain DBF4, stronger effect = lower value
[13] = S. cerevisiae deletion strains, locus YDR054C, strain cdc34, stronger effect = lower value
[14] = S. cerevisiae deletion strains, locus YDR226W, strain ADK1, stronger effect = lower value
[15] = S. cerevisiae deletion strains, locus YDR477W, strain SNF1, stronger effect = lower value
[16] = S. cerevisiae deletion strains, locus YER123W, strain YCK3, stronger effect = lower value
[17] = S. cerevisiae deletion strains, locus YER133W, strain GLC7, stronger effect = lower value
[18] = S. cerevisiae deletion strains, locus YFL009W, strain cdc4, stronger effect = lower value
[19] = S. cerevisiae deletion strains, locus YFL029C, strain CAK1, stronger effect = lower value
[20] = S. cerevisiae deletion strains, locus YFR003C, strain YPI1, stronger effect = lower value
[21] = S. cerevisiae deletion strains, locus YFR019W, strain FAB1, stronger effect = lower value
[22] = S. cerevisiae deletion strains, locus YFR028C, strain CDC14, stronger effect = lower value
[23] = S. cerevisiae deletion strains, locus YGR040W, strain KSS1, stronger effect = lower value
[24] = S. cerevisiae deletion strains, locus YGR052W, strain FMP48, stronger effect = lower value
[25] = S. cerevisiae deletion strains, locus YGR092W, strain DBF2, stronger effect = lower value
[26] = S. cerevisiae deletion strains, locus YHR030C, strain SLT2, stronger effect = lower value
[27] = S. cerevisiae deletion strains, locus YHR079C, strain IRE1, stronger effect = lower value
[28] = S. cerevisiae deletion strains, locus YHR082C, strain KSP1, stronger effect = lower value
[29] = S. cerevisiae deletion strains, locus YHR205W, strain SCH9, stronger effect = lower value
[30] = S. cerevisiae deletion strains, locus YIL147C, strain SLN1, stronger effect = lower value
[31] = S. cerevisiae deletion strains, locus YJL095W, strain BCK1, stronger effect = lower value
[32] = S. cerevisiae deletion strains, locus YJL128C, strain PBS2, stronger effect = lower value
[33] = S. cerevisiae deletion strains, locus YJL157C, strain FAR1, stronger effect = lower value
[34] = S. cerevisiae deletion strains, locus YJR016C, strain ILV3, stronger effect = lower value
[35] = S. cerevisiae deletion strains, locus YJR066W, strain TOR1 (second series), stronger effect = lower value
[36] = S. cerevisiae deletion strains, locus YJR066W, strain TOR1, stronger effect = lower value
[37] = S. cerevisiae deletion strains, locus YKL048C, strain ELM1, stronger effect = lower value
[38] = S. cerevisiae deletion strains, locus YKL067W, strain YNK1, stronger effect = lower value
[39] = S. cerevisiae deletion strains, locus YKL101W, strain HSL1, stronger effect = lower value
[40] = S. cerevisiae deletion strains, locus YKL193C, strain SDS22, stronger effect = lower value
[41] = S. cerevisiae deletion strains, locus YKL203C, strain TOR2, stronger effect = lower value
[42] = S. cerevisiae deletion strains, locus YLR113W, strain HOG1, stronger effect = lower value
[43] = S. cerevisiae deletion strains, locus YLR133W, strain CKI1, stronger effect = lower value
[44] = S. cerevisiae deletion strains, locus YLR403W, strain SFP1, stronger effect = lower value
[45] = S. cerevisiae deletion strains, locus YML070W, strain DAK1, stronger effect = lower value
[46] = S. cerevisiae deletion strains, locus YMR001C, strain CDC5, stronger effect = lower value
[47] = S. cerevisiae deletion strains, locus YMR205C, strain PFK2 (second series), stronger effect = lower value
[48] = S. cerevisiae deletion strains, locus YMR277W, strain FCP1, stronger effect = lower value
[49] = S. cerevisiae deletion strains, locus YNL006W, strain LST8, stronger effect = lower value
[50] = S. cerevisiae deletion strains, locus YNL020C, strain ARK1, stronger effect = lower value
[51] = S. cerevisiae deletion strains, locus YNL161W, strain CBK1, stronger effect = lower value
[52] = S. cerevisiae deletion strains, locus YNL183C, strain NPR1, stronger effect = lower value
[53] = S. cerevisiae deletion strains, locus YNL207W, strain RIO2, stronger effect = lower value
[54] = S. cerevisiae deletion strains, locus YNL222W, strain SSU72, stronger effect = lower value
[55] = S. cerevisiae deletion strains, locus YNL307C, strain MCK1 (second series), stronger effect = lower value
[56] = S. cerevisiae deletion strains, locus YOL078W, strain AVO1, stronger effect = lower value
[57] = S. cerevisiae deletion strains, locus YOL136C, strain PFK27, stronger effect = lower value
[58] = S. cerevisiae deletion strains, locus YOR061W, strain CKA2, stronger effect = lower value
[59] = S. cerevisiae deletion strains, locus YOR119C, strain RIO1, stronger effect = lower value
[60] = S. cerevisiae deletion strains, locus YOR231W, strain MKK1, stronger effect = lower value
[61] = S. cerevisiae deletion strains, locus YOR329C, strain SCD5, stronger effect = lower value
[62] = S. cerevisiae deletion strains, locus YPL031C, strain PHO85, stronger effect = lower value
[63] = S. cerevisiae deletion strains, locus YPL153C, strain RAD53, stronger effect = lower value
[64] = S. cerevisiae deletion strains, locus YPL204W, strain HRR25, stronger effect = lower value
[65] = S. cerevisiae deletion strains, locus YPL209C, strain IPL1, stronger effect = lower value
[66] = S. cerevisiae deletion strains, locus YPL256C, strain CLN2, stronger effect = lower value
[67] = S. cerevisiae deletion strains, locus YPR025C, strain CCL1, stronger effect = lower value
[68] = S. cerevisiae deletion strains, locus YPR106W, strain ISR1, stronger effect = lower value
[69] = S. cerevisiae deletion strains, locus YPR111W, strain DBF20, stronger effect = lower value
[70] = S. cerevisiae deletion strains, strain NNK1, stronger effect = lower value
[71] = S. cerevisiae deletion strains, strain TSCII, stronger effect = lower value

Nc1ccccc1SCc1c(Cl)cccc1Cl
normalized growth [1]: 0.949
normalized growth [2]: 0.947
normalized growth [3]: 0.957
normalized growth [4]: 0.945
normalized growth [5]: 0.953
normalized growth [6]: 0.952
normalized growth [7]: 0.947
normalized growth [8]: 0.953
normalized growth [9]: 0.954
normalized growth [10]: 0.94
normalized growth [11]: 0.889
normalized growth [12]: 0.962
normalized growth [13]: 0.943
normalized growth [14]: 0.969
normalized growth [15]: 0.859
normalized growth [16]: 0.795
normalized growth [17]: 0.821
normalized growth [18]: 0.946
normalized growth [19]: 0.949
normalized growth [20]: 0.944
normalized growth [21]: 0.841
normalized growth [22]: 0.948
normalized growth [23]: 0.853
normalized growth [24]: 0.787
normalized growth [25]: 0.775
normalized growth [26]: 0.695 (active)
normalized growth [27]: 0.843
normalized growth [28]: 0.835
normalized growth [29]: 0.68
normalized growth [30]: 0.952
normalized growth [31]: 0.617
normalized growth [32]: 0.914
normalized growth [33]: 0.885
normalized growth [34]: 0.956
normalized growth [35]: 0.813
normalized growth [36]: 0.767
normalized growth [37]: 0.939
normalized growth [38]: 0.87
normalized growth [39]: 0.87
normalized growth [40]: 0.952
normalized growth [41]: 0.907
normalized growth [42]: 0.696 (active)
normalized growth [43]: 0.91
normalized growth [44]: 0.795
normalized growth [45]: 0.831
normalized growth [46]: 0.945
normalized growth [47]: 0.885
normalized growth [48]: 0.951
normalized growth [49]: 0.959
normalized growth [50]: 0.891
normalized growth [51]: 0.955
normalized growth [52]: 0.79
normalized growth [53]: 0.948
normalized growth [54]: 0.951
normalized growth [55]: 0.825
normalized growth [56]: 0.943
normalized growth [57]: 0.853
normalized growth [58]: 0.843
normalized growth [59]: 0.905
normalized growth [60]: 0.751
normalized growth [61]: 0.95
normalized growth [62]: 0.841
normalized growth [63]: 0.85
normalized growth [64]: 0.857
normalized growth [65]: 0.949
normalized growth [66]: 0.917
normalized growth [67]: 0.95
normalized growth [68]: 0.95
normalized growth [69]: 0.935
normalized growth [70]: 0.944
normalized growth [71]: 0.952

N#CC(C#N)=C(SCc1c(Cl)cccc1Cl)SCc1c(Cl)cccc1Cl
normalized growth [1]: 0.997
normalized growth [2]: 0.981
normalized growth [3]: 0.992
normalized growth [4]: 0.988
normalized growth [5]: 0.996
normalized growth [6]: 0.989
normalized growth [7]: 0.993
normalized growth [8]: 0.988
normalized growth [9]: 0.989
normalized growth [10]: 0.984
normalized growth [11]: 0.996
normalized growth [12]: 0.99
normalized growth [13]: 0.977
normalized growth [14]: 0.981
normalized growth [15]: 0.993
normalized growth [16]: 0.999
normalized growth [17]: 0.995
normalized growth [18]: 0.981
normalized growth [19]: 0.986
normalized growth [20]: 0.99
normalized growth [21]: 0.979
normalized growth [22]: 0.993
normalized growth [23]: 0.993
normalized growth [24]: 1.03
normalized growth [25]: 0.982
normalized growth [26]: 0.925
normalized growth [27]: 0.93
normalized growth [28]: 1.11
normalized growth [29]: 0.859
normalized growth [30]: 0.992
normalized growth [31]: 0.969
normalized growth [32]: 0.993
normalized growth [33]: 0.989
normalized growth [34]: 0.991
normalized growth [35]: 1
normalized growth [36]: 1.09
normalized growth [37]: 0.954
normalized growth [38]: 0.995
normalized growth [39]: 0.981
normalized growth [40]: 0.987
normalized growth [41]: 1.08
normalized growth [42]: 0.95
normalized growth [43]: 0.991
normalized growth [44]: 0.937
normalized growth [45]: 0.998
normalized growth [46]: 0.985
normalized growth [47]: 0.996
normalized growth [48]: 0.994
normalized growth [49]: 0.997
normalized growth [50]: 0.987
normalized growth [51]: 0.983
normalized growth [52]: 1.1
normalized growth [53]: 0.987
normalized growth [54]: 0.987
normalized growth [55]: 0.989
normalized growth [56]: 0.993
normalized growth [57]: 0.988
normalized growth [58]: 0.995
normalized growth [59]: 1.08
normalized growth [60]: 1.01
normalized growth [61]: 0.986
normalized growth [62]: 0.989
normalized growth [63]: 1.01
normalized growth [64]: 1
normalized growth [65]: 0.987
normalized growth [66]: 0.946
normalized growth [67]: 0.996
normalized growth [68]: 0.998
normalized growth [69]: 0.988
normalized growth [70]: 0.996
normalized growth [71]: 0.993

Clc1cccc(Cl)c1CSC1=NCCCN1C1CCCCC1
normalized growth (S. cerevisiae deletion strains, locus YAL013W, strain DEP1, stronger effect = lower value): 0.999
normalized growth (S. cerevisiae deletion strains, locus YBR229C, strain ROT2, stronger effect = lower value): 1
normalized growth [8]: 1
normalized growth (S. cerevisiae deletion strains, locus YDR150W, strain NUM1, stronger effect = lower value): 0.993
normalized growth (S. cerevisiae deletion strains, locus YEL061C, strain CIN8, stronger effect = lower value): 0.973
normalized growth (S. cerevisiae deletion strains, locus YGR078C, strain PAC10, stronger effect = lower value): 1
normalized growth (S. cerevisiae deletion strains, locus YGR229C, strain SMI1, stronger effect = lower value): 1
normalized growth [26]: 0.967
normalized growth (S. cerevisiae deletion strains, locus YHR087W, strain rtc3, stronger effect = lower value): 1.01
normalized growth (S. cerevisiae deletion strains, locus YJL187C, strain SWE1, stronger effect = lower value): 1.01
normalized growth (S. cerevisiae deletion strains, locus YJR043C, strain POL32, stronger effect = lower value): 1
normalized growth (S. cerevisiae deletion strains, locus YJR075W, strain HOC1, stronger effect = lower value): 1.03
normalized growth (S. cerevisiae deletion strains, locus YLR039C, strain RIC1, stronger effect = lower value): 1
normalized growth (S. cerevisiae deletion strains, locus YLR058C, strain SHM2 (second series), stronger effect = lower value): 0.993
normalized growth (S. cerevisiae deletion strains, locus YLR085C, strain ARP6, stronger effect = lower value): 0.987
normalized growth (S. cerevisiae deletion strains, locus YLR262C, strain YPT6, stronger effect = lower value): 1.01
normalized growth (S. cerevisiae deletion strains, locus YML094W, strain GIM5, stronger effect = lower value): 0.988
normalized growth (S. cerevisiae deletion strains, locus YMR219W, strain ESC1, stronger effect = lower value): 0.994
normalized growth (S. cerevisiae deletion strains, locus YMR263W, strain SAP30, stronger effect = lower value): 1.01
normalized growth (S. cerevisiae deletion strains, locus YNL153C, strain GIM3, stronger effect = lower value): 0.985
normalized growth (S. cerevisiae deletion strains, locus YNL298W, strain CLA4 (second series), stronger effect = lower value): 0.998
normalized growth (S. cerevisiae deletion strains, locus YNL322C, strain KRE1, stronger effect = lower value): 1
normalized growth (S. cerevisiae deletion strains, locus YNR030W, strain Alg12, stronger effect = lower value): 0.975
normalized growth (S. cerevisiae deletion strains, locus YOL006C, strain TOP1, stronger effect = lower value): 0.986
normalized growth (S. cerevisiae deletion strains, locus YPL055C, strain LGE1, stronger effect = lower value): 1.05
normalized growth (S. cerevisiae deletion strains, locus YPL241C, strain CIN2, stronger effect = lower value): 0.992
normalized growth (S. cerevisiae deletion strains, locus YPR135W, strain CTF4, stronger effect = lower value): 1.09
normalized growth (S. cerevisiae strains, strain wild type, stronger effect = lower value): 1
